Data: PubChem BioAssay
Activity calls are given as the source filed them.

Experiments:
[1] = binders of probe aFSTL3 on microarray, primary screen, stem cell growth factor project, biochemical, small-molecule microarray, fluorescence 635/667 (AID 1064); conditions: higher = more signal;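 note: measures binding of the biotinylated anti-FSTL3 antibody to printed compounds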
[2] = binders from COS7 lysate, DM2A8 probe, primary screen, torsin A project, cell lysate, small-molecule microarray, fluorescence 635/667 (AID 1065); conditions: higher = more signal, COS7 lysate expressing mutant human TOR1A
[3] = binders of probe aFGF2 on microarray, primary screen, stem cell growth factor project, biochemical, small-molecule microarray, fluorescence 635/667 (AID 1067); conditions: higher = more signal;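 note: measures binding of biotinylated aFGF2 protein to printed compounds on slides; z-score merges feature fluorescence and signal-to-noise across triplicate slides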
[4] = binders of probe aFGF10 on microarray, primary screen, stem cell growth factor project, biochemical, small-molecule microarray, fluorescence 635/667 (AID 1071); conditions: higher = more signal;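 note: score merges 667 nm spot intensity and signal to noise from triplicate slides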
[5] = target: Neurogenic locus notch homolog protein 2 (Homo sapiens) (UniProt Q04721); experiment: Notch2 binders on small-molecule microarrays, primary screen, biochemical, small-molecule microarray, 635 nm fluorescence, stem cell growth factors (AID 1073); conditions: Notch2 binding, higher = more signal
[6] = target: Pro-neuregulin-1, membrane-bound isoform (Homo sapiens) (UniProt Q02297); experiment: NRG1 binders on small-molecule microarrays, primary screen, psychiatric disease protein project, biochemical, small-molecule microarray, fluorescence 635/667 (AID 1075); conditions: NRG1 binding, 635 nm fluorescence, higher = more signal;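 note: score combines 667 nm spot fluorescence with signal to noise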
[7] = test system: Neuregulin-1 EGF-like domain; experiment: binders of neuregulin-1 EGF-like domain, primary screen, biochemical, small-molecule microarray, 635 nm fluorescence (AID 1081); conditions: small-molecule microarray binding, higher = more signal;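 note: binding of the protein to compounds printed on small-molecule microarray slides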
[8] = FRG1 promoter luciferase signal modulators, primary screen, FRG1 inhibition for FSHD, cell-based, C2C12 myotubes, firefly/Renilla luciferase, luminescence (AID 1084); conditions: higher = more signal, called active from +8 up or from −8 down
[9] = binders of probe aFST on microarray, primary screen, stem cell growth factor project, biochemical, small-molecule microarray, fluorescence 635/667 (AID 1086); conditions: higher = more signal;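 note: score merges 667 nm fluorescence with signal-to-noise of each printed compound spot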
[10] = binders of probe aHhip on microarray, primary screen, stem cell growth factor project, biochemical, small-molecule microarray, fluorescence 635/667 (AID 1087); conditions: higher = more signal;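 note: score merges spot fluorescence at 667nm with spot signal to noise ratio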
[11] = test system: PRMT1 (protein arginine N-methyltransferase 1); experiment: PRMT1 binders on small-molecule microarrays, primary screen, biochemical, small-molecule microarray, 635 nm fluorescence (AID 1088); conditions: small-molecule microarray binding, higher = more signal;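 note: binding of Prmt1 protein to compounds spotted on small-molecule microarray slides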
[12] = yeast growth modulation, basal conditions, primary screen, YJM789 clinical isolate, OD600, 24 h (AID 1089);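 note: growth of clinical yeast isolate S. cerevisiae YJM 789 seeded 1000 cells per well; test concentration not given here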; conditions: S. cerevisiae YJM789 growth, higher = more signal, called active from +8 up or from −8 down
[13] = fission yeast growth modulation, primary screen, strain 972, OD600, 24 h, no modulator (AID 1090);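 note: basal condition with compound alone and no growth modifier present; test concentration not given here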; conditions: S. pombe 972 growth, higher = more signal, called active from +8 up or from −8 down
[14] = S. cerevisiae growth modulation with rapamycin, primary screen, strain BY4716, OD600, 96 h (AID 1091); conditions: higher = more signal, called active from +8 up or from −8 down; note: test concentration not given here
[15] = target: Torsin-1A-interacting protein 2 (Homo sapiens) (UniProt Q8NFQ8); experiment: LULL1 binders on small-molecule microarray, primary screen, cell lysate, human LULL1 lysate, 635/667 nm fluorescence (AID 1092); conditions: hLULL1 lysate binding, 635 nm fluorescence, higher = more signal;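 note: probe is lysate of COS7 cells overexpressing human LULL1; score merges per-feature 667 nm fluorescence with signal-to-noise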
[16] = E. coli growth modulation, two-sided OD650, primary screen, E. coli filamentation project, strain DRC41, 24 h (AID 1093); conditions: OD650, 24 h, higher = more signal, called active from +8 up or from −8 down;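 note: MC1000 strain lacking acrAB efflux and sulA so SOS filamentation is blocked; test concentration not given here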
[17] = small-molecule microarray binders of probe aLefty2, primary screen, biochemical, biotinylated probe, 635/667 nm fluorescence (AID 1094); conditions: higher = more signal;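 note: score merges spot fluorescence near 667 nm with spot signal-to-noise ratio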
[18] = test system: Noggin (protein binding on small-molecule microarray); experiment: Noggin binders on small-molecule microarray, primary screen, biochemical, 635/667 nm fluorescence (AID 1095); conditions: 635 nm fluorescence, higher = more signal;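 note: score merges 667 nm feature fluorescence with signal to noise over triplicate slides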
[19] = target: Neurogenic locus notch homolog protein 3 (Homo sapiens) (UniProt Q9UM47); experiment: NOTCH3 binders on small-molecule microarray, primary screen, biochemical, 635/667 nm fluorescence (AID 1096); conditions: NOTCH3 binding, 635 nm fluorescence, higher = more signal
[20] = small-molecule microarray binders of probe aEGFR, primary screen, biochemical, biotinylated probe, 635/667 nm fluorescence (AID 1097); conditions: higher = more signal;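 note: probe is a biotinylated anti-EGFR antibody binding compounds printed on slides; score combines fluorescence near 667 nm and signal to noise of each spot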

Chain of Torsin-1A-interacting protein 2 (Homo sapiens) (Q8NFQ8 whole entry, looked up): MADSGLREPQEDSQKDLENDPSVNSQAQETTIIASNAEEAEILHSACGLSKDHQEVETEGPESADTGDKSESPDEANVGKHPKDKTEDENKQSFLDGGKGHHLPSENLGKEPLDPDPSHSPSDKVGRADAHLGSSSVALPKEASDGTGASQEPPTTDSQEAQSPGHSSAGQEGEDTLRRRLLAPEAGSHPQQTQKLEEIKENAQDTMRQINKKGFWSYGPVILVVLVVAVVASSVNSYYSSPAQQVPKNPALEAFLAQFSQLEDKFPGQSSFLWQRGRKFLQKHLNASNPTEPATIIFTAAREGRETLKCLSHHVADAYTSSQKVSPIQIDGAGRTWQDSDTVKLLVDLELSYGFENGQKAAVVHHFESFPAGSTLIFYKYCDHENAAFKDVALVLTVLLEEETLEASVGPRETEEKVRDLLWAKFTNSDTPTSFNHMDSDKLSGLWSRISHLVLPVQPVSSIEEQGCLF
Chain of Pro-neuregulin-1, membrane-bound isoform (Homo sapiens) (Q02297 whole entry, looked up, the tested form may be a part, canonical isoform): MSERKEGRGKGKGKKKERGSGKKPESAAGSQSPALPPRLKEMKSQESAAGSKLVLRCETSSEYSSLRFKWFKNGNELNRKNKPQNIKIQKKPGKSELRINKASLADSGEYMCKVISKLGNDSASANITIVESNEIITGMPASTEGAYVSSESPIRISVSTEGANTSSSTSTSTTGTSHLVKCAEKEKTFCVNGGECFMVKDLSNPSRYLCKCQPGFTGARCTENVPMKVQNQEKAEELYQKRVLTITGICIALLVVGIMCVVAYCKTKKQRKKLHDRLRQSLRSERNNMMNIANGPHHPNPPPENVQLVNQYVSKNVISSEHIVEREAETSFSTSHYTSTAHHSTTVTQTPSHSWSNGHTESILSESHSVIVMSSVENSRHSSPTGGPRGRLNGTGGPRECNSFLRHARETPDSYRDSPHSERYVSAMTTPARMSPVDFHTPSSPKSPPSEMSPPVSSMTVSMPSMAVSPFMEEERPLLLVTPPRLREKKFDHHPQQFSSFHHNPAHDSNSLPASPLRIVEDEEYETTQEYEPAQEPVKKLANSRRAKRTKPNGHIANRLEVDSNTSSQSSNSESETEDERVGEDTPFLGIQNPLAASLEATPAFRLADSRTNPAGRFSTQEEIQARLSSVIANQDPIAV
Chain of Neurogenic locus notch homolog protein 3 (Homo sapiens) (Q9UM47 whole entry, looked up): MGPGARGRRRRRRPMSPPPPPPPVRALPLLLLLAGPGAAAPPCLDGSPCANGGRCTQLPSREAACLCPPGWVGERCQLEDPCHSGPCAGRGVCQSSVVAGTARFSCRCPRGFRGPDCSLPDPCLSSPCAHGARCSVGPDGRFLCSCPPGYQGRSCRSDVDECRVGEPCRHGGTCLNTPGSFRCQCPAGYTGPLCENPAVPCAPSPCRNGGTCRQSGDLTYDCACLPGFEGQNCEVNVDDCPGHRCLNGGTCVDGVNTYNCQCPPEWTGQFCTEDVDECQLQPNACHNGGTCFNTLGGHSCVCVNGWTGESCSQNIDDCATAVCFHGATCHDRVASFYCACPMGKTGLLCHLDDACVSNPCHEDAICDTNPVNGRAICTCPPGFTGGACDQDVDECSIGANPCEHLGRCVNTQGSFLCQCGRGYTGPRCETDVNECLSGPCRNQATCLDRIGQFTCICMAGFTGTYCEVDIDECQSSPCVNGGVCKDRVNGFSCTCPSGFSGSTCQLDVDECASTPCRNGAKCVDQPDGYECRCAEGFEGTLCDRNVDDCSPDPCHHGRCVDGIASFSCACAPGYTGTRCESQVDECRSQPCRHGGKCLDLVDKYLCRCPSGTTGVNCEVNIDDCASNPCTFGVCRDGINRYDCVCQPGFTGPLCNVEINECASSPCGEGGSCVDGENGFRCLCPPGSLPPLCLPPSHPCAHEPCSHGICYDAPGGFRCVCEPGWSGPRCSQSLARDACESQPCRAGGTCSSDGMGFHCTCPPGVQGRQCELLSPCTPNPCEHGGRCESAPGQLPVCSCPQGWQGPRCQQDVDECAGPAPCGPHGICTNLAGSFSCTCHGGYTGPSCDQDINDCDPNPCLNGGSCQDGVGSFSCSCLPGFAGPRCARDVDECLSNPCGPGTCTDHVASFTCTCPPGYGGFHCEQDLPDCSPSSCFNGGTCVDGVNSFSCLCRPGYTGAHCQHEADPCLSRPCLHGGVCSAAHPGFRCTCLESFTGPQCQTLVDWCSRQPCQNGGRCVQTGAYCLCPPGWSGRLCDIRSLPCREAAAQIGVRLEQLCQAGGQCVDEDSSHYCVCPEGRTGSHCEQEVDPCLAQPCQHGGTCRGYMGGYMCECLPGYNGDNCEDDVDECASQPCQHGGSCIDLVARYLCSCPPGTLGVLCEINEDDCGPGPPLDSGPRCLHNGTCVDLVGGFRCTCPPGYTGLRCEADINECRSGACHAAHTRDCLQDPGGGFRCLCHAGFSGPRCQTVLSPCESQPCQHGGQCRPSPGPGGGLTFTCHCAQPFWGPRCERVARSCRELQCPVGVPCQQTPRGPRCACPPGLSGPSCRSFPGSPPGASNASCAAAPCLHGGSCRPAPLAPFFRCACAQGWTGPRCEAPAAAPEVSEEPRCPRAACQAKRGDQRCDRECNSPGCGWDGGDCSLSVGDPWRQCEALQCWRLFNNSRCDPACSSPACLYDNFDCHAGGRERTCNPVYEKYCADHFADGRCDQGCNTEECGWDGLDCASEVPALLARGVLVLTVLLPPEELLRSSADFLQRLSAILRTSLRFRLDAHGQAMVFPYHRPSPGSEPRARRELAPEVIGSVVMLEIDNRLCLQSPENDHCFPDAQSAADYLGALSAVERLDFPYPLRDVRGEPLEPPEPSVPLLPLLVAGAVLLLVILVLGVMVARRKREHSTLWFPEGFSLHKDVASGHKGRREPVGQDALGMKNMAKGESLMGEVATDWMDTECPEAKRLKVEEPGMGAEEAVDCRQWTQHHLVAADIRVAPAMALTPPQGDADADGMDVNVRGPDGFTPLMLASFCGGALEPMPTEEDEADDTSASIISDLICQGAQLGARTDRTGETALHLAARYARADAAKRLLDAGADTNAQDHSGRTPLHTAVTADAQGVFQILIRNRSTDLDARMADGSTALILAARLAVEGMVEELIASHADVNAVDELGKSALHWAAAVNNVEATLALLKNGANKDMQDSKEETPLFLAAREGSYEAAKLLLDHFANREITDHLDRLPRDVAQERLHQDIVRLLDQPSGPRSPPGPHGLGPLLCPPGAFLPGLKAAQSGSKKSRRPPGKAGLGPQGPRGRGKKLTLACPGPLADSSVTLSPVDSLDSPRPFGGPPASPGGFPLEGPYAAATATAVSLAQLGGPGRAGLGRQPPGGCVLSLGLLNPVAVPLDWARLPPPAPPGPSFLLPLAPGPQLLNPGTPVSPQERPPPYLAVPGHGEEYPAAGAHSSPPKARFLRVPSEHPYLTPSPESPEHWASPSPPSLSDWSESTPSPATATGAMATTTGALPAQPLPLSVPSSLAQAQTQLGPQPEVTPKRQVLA

| SMILES | composite z-score [1] | composite z-score [2] | composite z-score [3] | composite z-score [4] | composite z-score [5] | composite z-score [6] | composite z-score [7] | z-score [8] | composite z-score [9] | composite z-score [10] | composite z-score [11] | z-score [12] | z-score [13] | z-score [14] | composite z-score [15] | z-score [16] | composite z-score [17] | composite z-score [18] | composite z-score [19] | composite z-score [20] |
| --- | --- | --- | --- | --- | --- | --- | --- | --- | --- | --- | --- | --- | --- | --- | --- | --- | --- | --- | --- | --- |
| CCCC[C@H]1OB(O)C[C@H]2C1=C(C)C[C@H]1C(=O)N(Cc3ccccc3)C(=O)[C@H]12 | -0.573 | 0.383 | 0.0171 | 0.951 | 0.316 | 0.421 | 0.795 | 0.758 (inactive) | 0.267 | 0.312 | 0.705 | -0.482 (inactive) | -1.33 (inactive) | -1.04 (inactive) | 0.342 | 1.75 (inactive) | -0.102 | 0.919 | 0.666 | 0.0215 |
| COCCOC(=O)N1C(=O)[C@@]2(c3ccccc31)[C@H](C(=O)Nc1nc3ccccc3s1)[C@H]1C(=O)O[C@H](c3ccccc3)[C@H](c3ccccc3)N1[C@@H]2c1ccc(OCCO)cc1 | 0.001 | 0.686 | -0.0426 | 0.738 | 0.907 | 0.897 | 1.18 | 2.77 (inactive) | 0.381 | -0.117 | 1.54 | 1.13 (inactive) | 1.36 (inactive) | 3.37 (inactive) | 3.23 | 1.07 (inactive) | -0.0767 | 1.76 | 1.13 | -0.0581 |
| COc1ccc([Si](C)(C)[C@H]2[C@H](CCn3cc([C@H](O)c4ccccc4)nn3)O[C@@]3(C(=O)N(Cc4cccc(N5CCC5=O)c4)c4ccccc43)[C@@H]2C)cc1 | 0.386 | 0.238 | -0.0894 | 0.164 | -0.404 | -0.0001 | 0.557 | -1.99 (inactive) | -0.0509 | -0.191 | 0.423 | -1.89 (inactive) | 0.399 (inactive) | 1.82 (inactive) | 0.276 | 1.41 (inactive) | -0.196 | 0.806 | 0.349 | -0.167 |
| CC(C)NC(=O)[C@@]1(Cc2ccccc2I)c2ccccc2C(=O)N(Cc2ccccc2)[C@H]1c1ccc(CO)cc1 | 0.0478 | 0.613 | -0.017 | 0.554 | 0.787 | 1.38 | 0.986 | -2.91 (inactive) | 0.612 | 0.0401 | 1.53 | -0.805 (inactive) | -1.5 (inactive) | -0.291 (inactive) | 2.91 | -0.408 (inactive) | -0.0354 | 1.04 | 1.09 | -0.0605 |
| CC(C)CNC(=O)[C@@]1(c2ccc([N+](=O)[O-])cc2)CC(=O)N(CC23CC4CC(CC(C4)C2)C3)[C@@H]1c1ccc(CO)cc1I | 0.483 | 0.699 | -0.0226 | 0.26 | 1.34 | 0.168 | 1.29 | -1.52 (inactive) | 0.283 | -0.0994 | 1.54 | 0.951 (inactive) | 0.864 (inactive) | 3.26 (inactive) | 3.06 | -0.569 (inactive) | -0.0144 | 1.3 | 1.09 | -0.0088 |
| CCCCCN1CC=CC23O[C@@H]4/C=C\CCCOC(=O)C4[C@H]2C(=O)N(CCCCCCO)[C@@H]3C1=O (stereo not given in full) | -0.19 | 0.109 | -0.103 | -0.525 | -0.774 | 0.729 | 1.28 | -1.19 (inactive) | -0.645 | -0.37 | -0.0832 | -3.85 (inactive) | -2.83 (inactive) | -2.64 (inactive) | 3.32 | 1.61 (inactive) | -0.147 | -0.471 | -0.0559 | 0.0538 |
| CC(C)C(=C=CC[C@H](O)c1cccc(OCCO)c1)C[C@H](O)COCc1ccccc1 | -0.222 | 0.0852 | -0.095 | 0.659 | -0.139 | 1.67 | 1.13 | 0.724 (inactive) | -0.22 | -0.0994 | 0.975 | -0.0398 (inactive) | 0.299 (inactive) | -0.623 (inactive) | 1.92 | 0.299 (inactive) | -0.0616 | 0.551 | -0.243 | -0.081 |
| COC(=O)[C@@]1(Cc2ccc(F)cc2)[C@H]2c3cc(C(=O)N(C)C)n(CCc4ccccn4)c3C[C@H]2CN1C(=O)c1ccccc1 | 0.681 | 0.466 | 0.723 | 0.759 | 1.52 | 0.183 | 1.09 | 1.98 (inactive) | 2.35 | 0.178 | 1.16 | 2.9 (inactive) | 0.423 (inactive) | -0.616 (inactive) | 3.94 | 0.196 (inactive) | -0.0278 | 0.259 | 0.861 | 0.709 |
| COCCOC(=O)N1C(=O)[C@@]2(c3cc(C#CCNC(N)=O)ccc31)[C@H](c1ccc(OCCO)cc1)N1[C@H](c3ccccc3)[C@H](c3ccccc3)OC(=O)[C@H]1[C@@H]2C(=O)N1CCc2cc(OC)c(OC)cc2C1 | 0.187 | -0.0389 | -0.051 | 0.164 | 0.638 | 0.156 | 0.371 | 1.08 (inactive) | 0.883 | 0.327 | 0.993 | 1.46 (inactive) | 1.41 (inactive) | 4.56 (inactive) | 0.816 | 0.196 (inactive) | -0.0555 | 1.04 | 0.983 | -0.0007 |
| O=C1[C@]2(CO)C=C(Br)[C@@H](C[C@@H]2c2ccccc2)[C@@]12CO2 | -0.333 | -0.61 | -0.0507 | -0.0238 | 0.0861 | 0.251 | 0.245 | 1.2 (inactive) | -0.0624 | -0.134 | -0.756 | -0.904 (inactive) | -3.06 (inactive) | -0.666 (inactive) | -0.556 | 0.0737 (inactive) | -0.227 | 0.0401 | 0.224 | -0.0828 |
